Structures are written as SMILES. Calls of active or inactive are those of the source.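 Rule for the calls, unless noted: active = visual image review flags a hit and inhibition of aggregation exceeds 20%; inconclusive = visual hit but inhibition at or below 20%; inactive = no hit on visual image review.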

The nature of assay [1]: inhibitors of TNFa-induced NFkB p65 translocation, primary screen, imaging, HUVEC, MLSMR starter and 10KST1 sets (AID 438;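 active = inhibition above 20% together with a positive visual image hit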;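 note: compound added about 3h40 before a 20 min TNFalpha stimulation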;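 for inhibition: signal is the nuclear over cytoplasmic p65 intensity ratio per well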). The settings on record: HUVEC TNFa-induced p65 nuclear translocation; cell count: measured here: nuclei count (cytotoxicity indicator), at 2.08 µM; inhibition: at 2 µM, stronger effect = higher value, 0% TNFa-plus-vehicle, 100% no-TNFa wells.
Assay [2] in a line: inhibitors of mutant huntingtin aggregation, primary screen, imaging, exon1htt(103Q)mCFP cells, high-content imaging (AID 483).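 For nuclei count: percent of the per-plate median nuclei count of sample wells.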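 Note: compound exposure lasted 3 days before fixation.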 The settings on record: exon1htt(103Q)mCFP cell line, aggregate imaging, at 2 µM; inhibition of aggregation: stronger effect = higher value; nuclei count: measured here: cell count, toxicity.
The nature of assay [3]: inhibitors of E-selectin induction by TNFa, primary screen, imaging, HUVEC, immunofluorescence, MLSMR starter and 10KST1 sets (AID 487;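 active = visually confirmed hit in the image check and inhibition above 20%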;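 for inhibition: signal is fraction of cell area covered by stained E-selectin grains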;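 for nuclei count: 100% = median nuclei count of all wells on the same plate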). To be noted: HUVEC TNFalpha-induced E-selectin immunofluorescence imaging, at 2 µM; inhibition: stronger effect = higher value; nuclei count: measured here: cell number, toxicity.
Assay [4] addresses Voltage-gated potassium channel subunit beta-2 (Rattus norvegicus) (UniProt P62483). Kind of assay: KvBeta enzyme negative modulators, primary screen, biochemical, NADPH fluorescence (AID 622;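 active = fluorescence slope higher than the sample average by over 3 SD, cut at about -0.22 in these data, passing the limit was not always enough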;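 note: slope of raw intensity against log time taken from 70 to 1610 s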). The settings on record: recombinant KvBeta, 4-cyanobenzaldehyde reduction, at 10 µM, stronger effect = higher value.
The target is the same in assay [5]. Nature of the assay: KvBeta positive modulators, primary screen, biochemical, NADPH fluorescence (AID 623;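 active = NADPH fluorescence slope more negative than the mean of all samples by about 3 SD, 99.7% confidence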;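 note: fluorescence intensity change per second fitted from 20 to 320 s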). To be noted: Recombinant KvBeta, NADPH fluorescence decrease slope, 10 min; at 10 µM; stronger effect = lower value.
For assay [6], the target named is Alpha-2C adrenergic receptor (Homo sapiens) (UniProt P18825). Nature of the assay: modulators of alpha2C/GIRK thallium flux, primary screen, cell-based, HEK293 alpha2C/GIRK1/2 (AID 624;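 active = fluorescence slope after compound addition differing from the mean of all screened samples at 99.7% confidence, in either direction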;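 note: slope of fluorescence ratio to pre-addition baseline per second over 15 to 24 s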). The settings on record: thallium flux BTC fluorescence, at 10 µM, actives lie on both sides.
Assay [7] in a line: inhibitors of Sendai virus-induced IRF3 signaling, primary screen, TLR/RLR signaling modifier project, cell-based, Sendai virus stimulus, luciferase, 10K MLSCN set (AID 602276;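 active = inhibition at or above 50% at 10 µM; inactive = inhibition below 50%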;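 note: firefly luciferase from ISG56 promoter only with Renilla not read in this screen; 0% = Sendai virus plus DMSO and 100% = medium plus DMSO without virus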). To be noted: HEK293 RL24 IRF3 luciferase reporter, at 10 µM, stronger effect = higher value.
The nature of assay [8]: inhibitors of poly I:C-induced TLR3 signaling, primary screen, cell-based, poly I:C stimulus, luciferase, 10K MLSCN set (AID 602277;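 active = inhibition of the reporter signal at or above 50%; inactive = inhibition below 50%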). To be noted: HEK293-TLR3 RL24 IRF3 luciferase reporter, at 10 µM, stronger effect = higher value. In general terms: Reporter assays use an easily measured gene product as a stand-in for the process of interest.

Chain of Voltage-gated potassium channel subunit beta-2 (Rattus norvegicus) (P62483 whole entry, looked up): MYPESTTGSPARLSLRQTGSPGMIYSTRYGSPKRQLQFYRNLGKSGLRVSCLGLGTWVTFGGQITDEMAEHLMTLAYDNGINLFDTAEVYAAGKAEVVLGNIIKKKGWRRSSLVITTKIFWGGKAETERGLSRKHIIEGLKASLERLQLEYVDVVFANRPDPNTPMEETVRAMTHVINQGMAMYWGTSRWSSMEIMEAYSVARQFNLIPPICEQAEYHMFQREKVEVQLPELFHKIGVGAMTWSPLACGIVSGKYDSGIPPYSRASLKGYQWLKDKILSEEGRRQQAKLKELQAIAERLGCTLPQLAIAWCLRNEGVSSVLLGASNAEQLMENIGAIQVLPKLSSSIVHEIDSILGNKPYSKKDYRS
Chain of Alpha-2C adrenergic receptor (Homo sapiens) (P18825 whole entry, looked up): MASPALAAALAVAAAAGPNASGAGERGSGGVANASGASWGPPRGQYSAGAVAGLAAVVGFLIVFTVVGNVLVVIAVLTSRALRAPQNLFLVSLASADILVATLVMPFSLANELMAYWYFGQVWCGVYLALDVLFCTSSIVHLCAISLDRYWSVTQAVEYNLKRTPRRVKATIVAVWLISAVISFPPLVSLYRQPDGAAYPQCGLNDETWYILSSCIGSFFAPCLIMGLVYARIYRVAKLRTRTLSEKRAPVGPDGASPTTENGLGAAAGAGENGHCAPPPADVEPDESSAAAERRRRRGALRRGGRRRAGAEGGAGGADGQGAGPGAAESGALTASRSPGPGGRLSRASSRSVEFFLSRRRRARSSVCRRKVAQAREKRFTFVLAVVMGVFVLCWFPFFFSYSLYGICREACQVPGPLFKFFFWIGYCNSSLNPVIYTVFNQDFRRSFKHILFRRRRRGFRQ

Take `CC1Cc2nc(SCC(=O)Nc3ccccc3F)n(C)c(=O)c2S1` (stereo not drawn): the cell count in assay [1] stood at 385. Further, the inhibition in assay [1] was 4.4% (inactive); in assay [3], -15% (inactive); in assay [7] it was 10.7% (inactive); in assay [8], 3.28% (inactive). The inhibition of aggregation in assay [2] was -9.2% (inactive). Besides, the nuclei count in assay [2] is 98.4%; in assay [3], 113%. The fluorescence slope in assay [4] is -0.505 (inactive). Besides, the NADPH fluorescence slope in assay [5] was -2.1e-05 (inactive). In addition, the slope in assay [6] was 0.00529 (inactive).
Turning to `Fc1ccc(C(c2nnnn2Cc2ccco2)N2CCN(C3CCCCC3)CC2)cc1` (stereo not drawn), the cell count in assay [1] came to 297. The inhibition in assay [1] is -3.3% (inactive); in assay [3], -98.2% (inactive); in assay [7], -10.1% (inactive); in assay [8] it was -16.4% (inactive). Besides, the inhibition of aggregation in assay [2] is 11.4% (inactive). For the same compound, the nuclei count in assay [2] is 98%; in assay [3], 130%. In assay [4], the fluorescence slope is -0.552 (inactive). For the same compound, in assay [5], the NADPH fluorescence slope was 3.4e-05 (inactive). In addition, the slope in assay [6] is 0.00429 (inactive).
As for `CCN(CC(=O)NC1CCS(=O)(=O)C1)C(=O)C(c1ccccc1)c1ccccc1` (stereo not drawn), the cell count in assay [1] was 887. The inhibition in assay [1] was 3.8% (inactive); in assay [3], -74.7% (inactive); in assay [7], 6.14% (inactive); in assay [8], 5.12% (inactive). Besides, the inhibition of aggregation in assay [2] is -12.1% (inactive). Also, the nuclei count in assay [2] came out at 105%; in assay [3], 130%. The fluorescence slope in assay [4] was -0.261 (inactive). Also, the NADPH fluorescence slope in assay [5] is -5e-05 (inactive). Also, the slope in assay [6] was 0.00562 (inactive).
On to `O=C(C1CCCN(S(=O)(=O)c2cccc3nonc23)C1)N1CCC(Cc2ccccc2)CC1` (stereo not drawn), for which the cell count in assay [1] was found to be 385. For the same compound, the inhibition in assay [1] is -11.2% (inactive); in assay [3], 24.5% (inactive); in assay [7] it was 7.74% (inactive); in assay [8], 25.7% (inactive). Besides, the inhibition of aggregation in assay [2] was 3% (inactive). The nuclei count in assay [2] came to 101%; in assay [3], 59.6%. The fluorescence slope in assay [4] is -0.304 (inactive). Also, the NADPH fluorescence slope in assay [5] is -1e-05 (inactive). Further, the slope in assay [6] was 0.00394 (inactive).
For `CCOC(=O)c1c(NC(=O)c2nn(CC)cc2Br)c(C#N)cn1-c1ccccc1`, in assay [1], the cell count was 467. The inhibition is 0.6% (inactive) in assay [1], -36.5% (inactive) in assay [3], 0.0192% (inactive) in assay [7] and -9.02% (inactive) in assay [8]. Moreover, the inhibition of aggregation in assay [2] was -9.2% (inactive). Also, the nuclei count in assay [2] came out at 51.8%; in assay [3], 93.5%. In addition, in assay [4], the fluorescence slope is -0.407 (inactive). Also, the NADPH fluorescence slope in assay [5] was -2.9e-05 (inactive). Besides, the slope in assay [6] is 0.00368 (inactive).
Regarding `CC1=C(C(=O)NCc2ccco2)C2(CCC(C)CC2)OC1=O` (stereo not drawn), in assay [1], the cell count was found to be 438. Besides, the inhibition in assay [1] was 7.7% (inactive); in assay [3], -20.5% (inactive); in assay [7], 23% (inactive); in assay [8], 23.3% (inactive). Also, in assay [2], the inhibition of aggregation is 22.4% (inactive). Further, the nuclei count in assay [2] was determined as 62.3%; in assay [3], 106%. The fluorescence slope in assay [4] is -0.513 (inactive). Also, the NADPH fluorescence slope in assay [5] is -2.5e-05 (inactive). Also, the slope in assay [6] is 0.00707 (inactive).
In the case of `CCCSc1nc(N)c(C#N)c(-c2ccc(C)cc2)c1C#N`, the cell count in assay [1] is 683. Further, the inhibition in assay [1] was 10.1% (inactive); in assay [3], -31.9% (inactive); in assay [7], 3.6% (inactive); in assay [8], 9.67% (inactive). For the same compound, in assay [2], the inhibition of aggregation was -10.3% (inactive). The nuclei count in assay [2] turned out to be 104%; in assay [3] it was 141%. Moreover, the fluorescence slope in assay [4] is -0.382 (inactive). In addition, the NADPH fluorescence slope in assay [5] is -6.2e-05 (inactive). In addition, the slope in assay [6] is 0.00536 (inactive).
As for `CCOc1cc(/C=N/n2cnnc2)cc(Br)c1O`, the cell count in assay [1] was 819. In addition, the inhibition in assay [1] is 4.2% (inactive); in assay [3] it was -30.9% (inactive); in assay [7], 13.1% (inactive); in assay [8] it was 7.19% (inactive). Besides, in assay [2], the inhibition of aggregation was -15.3% (inactive). Moreover, the nuclei count in assay [2] worked out at 100%; in assay [3], 124%. In assay [4], the fluorescence slope is -0.381 (inactive). Besides, the NADPH fluorescence slope in assay [5] was -4.4e-06 (inactive). Besides, the slope in assay [6] was 0.00481 (inactive).
On to `Cc1nc2ccc(S(=O)(=O)NC(C(=O)N3CCCC3)C(C)C)cc2s1` (stereo not drawn), for which the cell count in assay [1] is 677. The inhibition in assay [1] was 1.8% (inactive); in assay [3], -33% (inactive); in assay [7], 12.9% (inactive); in assay [8], 13.8% (inactive). The inhibition of aggregation in assay [2] is -21.4% (inactive). Moreover, the nuclei count in assay [2] was 111%; in assay [3], 110%. Besides, the fluorescence slope in assay [4] was -0.613 (inactive). Also, the NADPH fluorescence slope in assay [5] was 1.2e-05 (inactive). Further, the slope in assay [6] was 0.00717 (inactive).
Regarding `Nc1nc(Nc2cccc3ccccc23)nc(C2CCCC2=O)n1` (stereo not drawn), in assay [1], the cell count was 349. The inhibition in assay [1] is 1.8% (inactive); in assay [3] it was -38.8% (inactive); in assay [7] it was 4.53% (inactive); in assay [8] it was 13.8% (inactive). Besides, in assay [2], the inhibition of aggregation was -7% (inactive). For the same compound, the nuclei count is 97.3% in assay [2] and 109% in assay [3]. Moreover, the fluorescence slope in assay [4] is -0.312 (inactive). The NADPH fluorescence slope in assay [5] was -7e-05 (inactive). Moreover, the slope in assay [6] was 0.00598 (inactive).
For `CC1CCN(c2c(NCc3ccc(C(=O)N4c5ccccc5CC4C)cc3)c(=O)c2=O)CC1` (stereo not drawn), the cell count in assay [1] amounted to 726. Besides, the inhibition in assay [1] is -5.7% (inactive); in assay [3] it was -38.2% (inactive); in assay [7] it was 21.8% (inactive); in assay [8], 45.8% (inactive). The inhibition of aggregation in assay [2] was 31.5% (inactive). Further, the nuclei count in assay [2] is 104%; in assay [3], 105%. The fluorescence slope in assay [4] was -0.572 (inactive). For the same compound, in assay [5], the NADPH fluorescence slope is -3.6e-05 (inactive). In addition, the slope in assay [6] is 0.00643 (inactive).
Consider `c1ccc(N2CCN(Cc3ccnc4ccccc34)CC2)cc1`, for which the cell count in assay [1] came to 424. In addition, the inhibition was 5.4% (inactive) in assay [1], 43.4% (inactive) in assay [3], -12.4% (inactive) in assay [7] and -22.2% (inactive) in assay [8]. The inhibition of aggregation in assay [2] is 10.4% (inactive). Also, the values for the nuclei count in assay [2] and in assay [3] were 83.9% and 102%, respectively. Further, in assay [4], the fluorescence slope was -0.477 (inactive). Further, in assay [5], the NADPH fluorescence slope is -3.9e-05 (inactive). In addition, in assay [6], the slope is 0.0043 (inactive).
Turning to `CC1CN(C(=O)c2scc3c2OCCO3)CC(C)O1` (stereo not drawn), the cell count in assay [1] was 190. Besides, the inhibition in assay [1] was -5.4% (inactive); in assay [3] it was 11.5% (inactive); in assay [7], 17.3% (inactive); in assay [8], 20.4% (inactive). For the same compound, the inhibition of aggregation in assay [2] is 0.7% (inactive). In addition, the nuclei count in assay [2] was found to be 75%; in assay [3], 77%. In addition, in assay [4], the fluorescence slope was -0.598 (inactive). Moreover, the NADPH fluorescence slope in assay [5] is -1.6e-05 (inactive). Besides, in assay [6], the slope was 0.00693 (inactive).

By inhibition is commonly meant the change of the read-out against control, counted positive when it falls.

For the origin of these results see PubChem BioAssay.
